This passage reports Potency results from PubChem BioAssay (NCATS).

Results filed as inconclusive are left out. Entries that show only a call come without a potency. Active and inactive are the calls of the source. The call rests on the fitted dose curve; in most records, active means well fitted inhibition curve with a large enough effect; inconclusive means small, poorly fitted or top-dose-only effect; inactive means no such curve, though single readings can be large or run the other way.
Potency means the concentration at half of the fitted maximal effect.

This assay can be described thus: qHTS for Inhibitors of the Aldehyde Dehydrogenase Family (ALDH1A2, ALDH1A3, ALDH2, ALDH3A1) (AID 2061307). Further: nearly all actives have a fitted effect of over 50% in size. On Potency: test system not described further here. The conditions noted are these: ALDH inhibition qHTS; series mostly up to 50.3 µM.
On to `c1ccc(Nc2cc(-c3ccoc3)ncn2)cc1`, for which the Potency entry is “inactive”. Next, `CSCc1cccc(C(=O)Nc2cccnc2)c1`: “inactive”. Next, `CCc1cccc(CC)c1-n1c(C)c(C(=O)NC2CC2)cc(-c2nc(-c3ccc(Cl)cc3)cs2)c1=O`: “inactive”; `Cc1nc(-c2ccc(Cl)s2)sc1C(=O)Nc1ccc(C(N)=O)c(F)c1`: “inactive”.

`Cc1nc2cc(NS(=O)(=O)c3cc(C(=O)O)ccc3C)ccc2o1`: the Potency was 12.6 µM (active). With `Cc1ccc2c(c1)/C(=C\C(=O)c1cccs1)C(=O)N2`, the Potency result is “inactive”. Next, `COc1ccc(Cl)cc1NC(=O)c1nn(-c2ccc(C)cc2)c(=O)n(C)c1=O`: “inactive”.

Take `Cc1ccc(C)n1-c1ccccc1C(=O)O`: the Potency result is “inactive”.

In the case of `Cn1c(=O)n(C)c2cc(N3CCCC3)c(NC(=O)Nc3ccccc3)cc21`, the Potency entry was “inactive”.

Turning to `CC(C)Oc1ccccc1NC(=O)N1CCN(c2ccccc2)CC1`, the Potency entry was “inactive”. Next, `Cc1c(P(=S)(c2ccccc2)c2ccccc2)[n+]2ccccc2n1C/C=C/c1ccc(Cl)cc1`: “inactive”; `CS(=O)(=O)c1cccc(-c2csc3ncnc(Sc4nncs4)c23)c1`: “inactive”; `CCn1c(=O)cc(OCC(=O)N2CCN(c3cccc(Cl)c3)CC2)c2ccccc21`: “inactive”. `Cc1cc(NS(=O)(=O)c2ccc(NCCc3ccc(Cl)c(Cl)c3)cc2)no1`: the Potency was 2.83 µM (active). Next, `O=C(Nc1cc(S(=O)(=O)N2CCOCC2)ccc1N1CCCCC1)c1cc(-c2ccccn2)nc2ccccc12`: “inactive”.

Regarding `CCOC(=O)Cc1ccc(NC(=O)n2ncc3cc(Cl)ccc32)cc1`, the Potency entry was “inactive”. Next, `COc1ccc(-n2ncc3c2CCCC3NC(=O)c2cccc(C(F)(F)F)c2)cc1` (stereo not given): 11.3 µM (active). The result for `O=C(Nc1ncc(Cc2ccccc2F)s1)c1ccn(-c2ccccc2)n1` reads “inactive”; that for `CC(=O)c1c(C)n(-c2ccccc2)c2ccc(O)cc12`, 0.798 µM (active); that for `N#Cc1ccc(C(=O)Nc2nnc(C3=COCCO3)o2)cc1`, “inactive”.

Take `Cc1ccc(NC(=O)c2cc(-c3cccs3)on2)cc1C`: the Potency entry was “inactive”.

`O=C(NCc1ccc(F)cc1)c1nc(-c2ccc(F)cc2)c2ccccn12`: the Potency entry was “inactive”. On to `O=C(Nc1ccncc1)c1cccs1`, for which the Potency entry was “inactive”. Next, `COc1ccc(CN2CCN(C(=O)c3cc4c(s3)CCC4)CC2)cc1`: “inactive”; `Oc1ccc(N2CCN(Cc3ccc(OCCCN4CCCCC4)cc3)CC2)cc1`: “inactive”; `CC(=O)c1cccc(Nc2cc(C)nc3nc(-c4ccccc4C)nn23)c1`: “inactive”. The result for `Cc1cccc(NC(=O)CSCC(=O)Nc2ccc(F)cc2)c1` reads “inactive”. Next, `O=S(=O)(c1ccccc1)N1CCC(N(CCc2ccccc2)Cc2ccccc2)CC1`: 0.708 µM (active).

Consider `COc1ccc(-n2ncc3c2CCCC3NC(=O)c2cccc(OC(F)(F)F)c2)cc1` (stereo not given), for which the Potency was 12.6 µM (active). Next, `COc1ccc(-n2c(C)c(C(C)=O)c3cc(OC)ccc32)cc1`: “inactive”; `c1ccc(CN2CCN(c3nccc(-c4ccncc4)n3)CC2)nc1`: “inactive”; `C[S+](=O)([O-])c1ccc(-c2nnc3ccc(C(=O)NCc4cccs4)cn23)cc1`: “inactive”. Next, `COc1cc2ccccc2cc1C(=O)NC(=S)Nc1cccc(C(=O)O)c1`: 4.49 µM (active); `COc1ccc(-n2c(C)c(C(C)=O)c3cc(OC(=O)c4ccco4)ccc32)cc1`: “inactive”. With `COc1ccc(CCNC(=O)c2ccc3nnc(-c4ccc([S+](C)(=O)[O-])cc4)n3c2)cc1`, the Potency result is “inactive”. As for `COCc1ccc(-c2nn(Cc3ccccc3)c3ccccc23)o1`, the Potency was 11.3 µM (active).

With `O=C(Nc1cccc(C(F)(F)F)c1)c1ccccc1NCc1ccccc1`, the Potency result is “inactive”. For the molecule `NS(=O)(=O)c1ccc(Cc2cn(-c3nc(C(=O)O)cs3)c3cc(C(=O)N4CCOCC4)ccc23)cc1`, the Potency entry is “inactive”.

On to `COc1ccc(C(=O)c2c(C)n(CC(=O)O)c3cc(OC)ccc23)cc1`, for which the Potency result was “inactive”.

Consider `Brc1ccc(CN2CCC(N(CCc3ccccc3)Cc3ccccc3)CC2)cc1`, for which the Potency result was “inactive”.
